Data as given in PubChem BioAssay (Tox21).
Where “and” joins values, the source holds several entries; their conditions need not be identical. Equal values may be shown once. Records with an inconclusive call do not appear. Entries that show only a call come without a potency. Some structures have more than one record in an assay (separate samples or runs), and their calls can disagree. Calls of active or inactive are those of the source. The call rests on the fitted dose curve; in most records, active means well fitted curve in the direction sought with a large enough effect in the repeat runs; inconclusive means weak or mixed curves; inactive means no such curve, though single readings can be large; an effect the other way counts as inactive or inconclusive.

Assay: A CellTox Green Cytotoxicity Assay to monitor cytotoxicity in HEK293 cells - 0 hour (AID 1224869); further: nearly all actives have a fitted effect of over 50% in size; further: potency means the concentration at half of the fitted maximal effect
Details: CellTox Green fluorescence; series mostly up to 76.8 µM
Method in brief: (§1)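 Fluorescence intensity, read at 0, 8, 16, 24, 32 and 40 h of compound treatment, reflected dye binding to DNA of dead HEK293 cells; compounds (23 nL, DMSO) were added 5 h after plating cells with reagent.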

SMILES | Potency
[N-]=[N+]=[N-] | inactive
CCc1cccc(C)c1N(C(=O)CCl)C(C)COC (stereo not drawn) | inactive
CC(C)C1(C)N=C(c2nc3ccccc3cc2C(=O)O)NC1=O (stereo not drawn) | inactive
C#CCN(C)[C@H](C)Cc1ccccc1 | inactive
CN1C(=O)CN=C(c2ccccc2)c2cc(Cl)ccc21 | inactive
CC(Br)C(=O)O (stereo not drawn) | inactive
O=C1CCCN1 | inactive
CCC12COCN1COC2 | inactive
CC(C)=C[C@@H]1[C@@H](C(=O)OCc2coc(Cc3ccccc3)c2)C1(C)C | inactive
Cc1cc(-c2cc(C)c(N)c(C)c2)cc(C)c1N | inactive
c1ccc(-c2ccccc2)cc1 | inactive
Nc1ccc(Oc2ccc(N)cc2)cc1 | inactive
O=C(NC(=O)c1c(F)cccc1F)Nc1cc(Cl)c(OC(F)(F)C(F)C(F)(F)F)cc1Cl (stereo not drawn) | inactive
O=[N+]([O-])c1ccc(Oc2ccc(Cl)cc2Cl)cc1 | inactive
COc1ccc2c3c1O[C@H]1[C@@H](O)C=C[C@H]4[C@@H](C2)N(C)CC[C@@]341 | inactive
Clc1ccc(Cl)cc1 | inactive
Cc1ccc(N)cc1Cl | inactive
O=c1n(Cl)c(=O)n(Cl)c(=O)n1Cl | inactive

SMILES | Potency
O=c1ccc(=O)[nH][nH]1 | inactive
COP(N)(=O)SC (stereo not drawn) | inactive
CCOC(=O)c1ccccc1C(=O)OCC | inactive
C1CC2OC2CC1C1CO1 (stereo not drawn) | inactive
CC(C)OC(=O)Nc1ccccc1 | inactive
CC(C#N)CCC#N (stereo not drawn) | inactive
O=NN1CCCC1 | inactive
O=Cc1cccc(Oc2ccccc2)c1 | inactive
CC(C)N1C(=O)c2ccccc2NS1(=O)=O | inactive
C#CC(C)(C)NC(=O)c1cc(Cl)cc(Cl)c1 | inactive
COC(=O)c1ccccc1N | inactive
Cc1ccc(N)cc1N | inactive
OCCN(CCO)CCO | inactive
CCCCCCCCCCCC#N | inactive and 45.2 µM (active)
CN(C)CCO | inactive
Nc1c(Cl)c(Cl)nc(C(=O)O)c1Cl | inactive
CC(C)(C)OOC(=O)c1ccccc1 | inactive
O=c1[nH]c(=O)[nH]c(=O)[nH]1 | inactive

Assay: qHTS RealTime-Glo MT Cell Viability Assay in HepG2 cells - 40 hour (AID 1224870); further: nearly all actives have a fitted effect of over 50% in size
Details: RealTime-Glo luminescence; series mostly up to 76.8 µM
Method in brief: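 HepG2 cells mixed with RealTime-Glo MT reagents (NanoLuc plus cell-permeant prosubstrate) were seeded at 600 cells/well, incubated 5 h at 37 C/5% CO2, then pinned with compounds in DMSO; nonlytic luminescence tracked viability during 40 h treatment.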

SMILES | outcome
[N-]=[N+]=[N-] | inactive
CCc1cccc(C)c1N(C(=O)CCl)C(C)COC (stereo not drawn) | inactive
CC(C)C1(C)N=C(c2nc3ccccc3cc2C(=O)O)NC1=O (stereo not drawn) | inactive
C#CCN(C)[C@H](C)Cc1ccccc1 | inactive
CN1C(=O)CN=C(c2ccccc2)c2cc(Cl)ccc21 | inactive
CC(Br)C(=O)O (stereo not drawn) | inactive
O=C1CCCN1 | inactive
CCC12COCN1COC2 | inactive
CC(C)=C[C@@H]1[C@@H](C(=O)OCc2coc(Cc3ccccc3)c2)C1(C)C | inactive
Cc1cc(-c2cc(C)c(N)c(C)c2)cc(C)c1N | inactive
c1ccc(-c2ccccc2)cc1 | inactive
Nc1ccc(Oc2ccc(N)cc2)cc1 | inactive
O=C(NC(=O)c1c(F)cccc1F)Nc1cc(Cl)c(OC(F)(F)C(F)C(F)(F)F)cc1Cl (stereo not drawn) | inactive
O=[N+]([O-])c1ccc(Oc2ccc(Cl)cc2Cl)cc1 | inactive
COc1ccc2c3c1O[C@H]1[C@@H](O)C=C[C@H]4[C@@H](C2)N(C)CC[C@@]341 | inactive
Clc1ccc(Cl)cc1 | inactive
Cc1ccc(N)cc1Cl | inactive
O=c1n(Cl)c(=O)n(Cl)c(=O)n1Cl | inactive

SMILES | outcome
O=c1ccc(=O)[nH][nH]1 | inactive
COP(N)(=O)SC (stereo not drawn) | inactive
CCOC(=O)c1ccccc1C(=O)OCC | inactive
C1CC2OC2CC1C1CO1 (stereo not drawn) | inactive
CC(C)OC(=O)Nc1ccccc1 | inactive
CC(C#N)CCC#N (stereo not drawn) | inactive
O=NN1CCCC1 | inactive
O=Cc1cccc(Oc2ccccc2)c1 | inactive
CC(C)N1C(=O)c2ccccc2NS1(=O)=O | inactive
C#CC(C)(C)NC(=O)c1cc(Cl)cc(Cl)c1 | inactive
COC(=O)c1ccccc1N | inactive
Cc1ccc(N)cc1N | inactive
OCCN(CCO)CCO | inactive
CCCCCCCCCCCC#N | inactive
CN(C)CCO | inactive
Nc1c(Cl)c(Cl)nc(C(=O)O)c1Cl | inactive
CC(C)(C)OOC(=O)c1ccccc1 | inactive
O=c1[nH]c(=O)[nH]c(=O)[nH]1 | inactive

Assay: A CellTox Green Cytotoxicity Assay to monitor cytotoxicity in HEK293 cells - 40 hour (AID 1224871); further: nearly all actives have a fitted effect of over 45% in size; further: potency means the concentration at half of the fitted maximal effect
Details: CellTox Green fluorescence; series mostly up to 76.8 µM
Method in brief: as §1

SMILES | Potency
[N-]=[N+]=[N-] | inactive
CCc1cccc(C)c1N(C(=O)CCl)C(C)COC (stereo not drawn) | inactive
CC(C)C1(C)N=C(c2nc3ccccc3cc2C(=O)O)NC1=O (stereo not drawn) | inactive
C#CCN(C)[C@H](C)Cc1ccccc1 | inactive
CN1C(=O)CN=C(c2ccccc2)c2cc(Cl)ccc21 | inactive
CC(Br)C(=O)O (stereo not drawn) | inactive
O=C1CCCN1 | inactive
CCC12COCN1COC2 | inactive
CC(C)=C[C@@H]1[C@@H](C(=O)OCc2coc(Cc3ccccc3)c2)C1(C)C | inactive
Cc1cc(-c2cc(C)c(N)c(C)c2)cc(C)c1N | inactive
c1ccc(-c2ccccc2)cc1 | inactive
Nc1ccc(Oc2ccc(N)cc2)cc1 | inactive
O=C(NC(=O)c1c(F)cccc1F)Nc1cc(Cl)c(OC(F)(F)C(F)C(F)(F)F)cc1Cl (stereo not drawn) | inactive
O=[N+]([O-])c1ccc(Oc2ccc(Cl)cc2Cl)cc1 | inactive
COc1ccc2c3c1O[C@H]1[C@@H](O)C=C[C@H]4[C@@H](C2)N(C)CC[C@@]341 | inactive
Clc1ccc(Cl)cc1 | inactive
Cc1ccc(N)cc1Cl | inactive
O=c1n(Cl)c(=O)n(Cl)c(=O)n1Cl | inactive

SMILES | Potency
O=c1ccc(=O)[nH][nH]1 | inactive
COP(N)(=O)SC (stereo not drawn) | inactive
CCOC(=O)c1ccccc1C(=O)OCC | inactive
C1CC2OC2CC1C1CO1 (stereo not drawn) | inactive
CC(C)OC(=O)Nc1ccccc1 | inactive
CC(C#N)CCC#N (stereo not drawn) | inactive
O=NN1CCCC1 | inactive
O=Cc1cccc(Oc2ccccc2)c1 | inactive
CC(C)N1C(=O)c2ccccc2NS1(=O)=O | inactive
C#CC(C)(C)NC(=O)c1cc(Cl)cc(Cl)c1 | inactive
COC(=O)c1ccccc1N | inactive
Cc1ccc(N)cc1N | inactive
OCCN(CCO)CCO | inactive
CCCCCCCCCCCC#N | inactive and 40.3 µM (active)
CN(C)CCO | inactive
Nc1c(Cl)c(Cl)nc(C(=O)O)c1Cl | inactive
CC(C)(C)OOC(=O)c1ccccc1 | inactive
O=c1[nH]c(=O)[nH]c(=O)[nH]1 | inactive
